Columns and labels:
Details in all cases: concentration: 1 μM, replicates: in singlicate; n = 1
CDC2L2 = system: CDC2L2
CDC2L5 = system: T1, CDC2L5
T1 construct: gene CDK13

CDK11 = system: T2, CDK11
T2 construct: gene CDK19

CDK2 = system: CDK2
CDK3 = system: CDK3
CDK4-cyclinD1 = system: CDK4-cyclinD1
CDK4-cyclinD3 = system: CDK4-cyclinD3
CDK4 = system: CDK4
CDK5 = system: CDK5
CDK7 = system: CDK7
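Further: KINOMEscan kinase panel screen.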

Row | SMILES | %Inh (CDC2L2) | %Inh (CDC2L5) | %Inh (CDK11) | %Inh (CDK2) | %Inh (CDK3) | %Inh (CDK4-cyclinD1) | %Inh (CDK4-cyclinD3) | %Inh (CDK4) | %Inh (CDK5) | %Inh (CDK7)
1 | Cc1ccc(C(=O)N2CC[C@@H](O)C2)cc1-n1c(C)cc(OCc2ccc(F)cc2F)c(Br)c1=O | 0% | 0% | 0% | 0% | 0% | 0% | 0% | 0% | 0% | 0%
2 | Cl.Cl.NCC(NCc1ccc(-c2ccnc3[nH]ccc23)s1)c1ccccc1 (stereo not drawn) [GSK1321565] | 23% | 0% | 2% | 0% | 0% | 5% | 0% | 50% | 0% | 65%
3 | Cn1cc(-c2[nH]c3cc(NC(=O)[C@H](N)C4CCCCC4)cc4c3c2C=NNC4=O)cn1 | 6% | 0% | 15% | 8% | 0% | 0% | 0% | 0% | 11% | 41%
4 | Cc1ccc(S(=O)(=O)Nc2ccc(Nc3nccc(Nc4cccc5[nH]ncc45)n3)cc2)cc1 [GSK581271] | 0% | 0% | 0% | 21% | 17% | 0% | 0% | 15% | 0% | 0%
5 | Cn1cc(-c2ccc3c(c2)CCN3C(=O)Cc2cccc(Cl)c2)c2c(N)ncnc21 [GSK2606590] | 18% | 0% | 99.5% | 0% | 7% | 0% | 0% | 34% | 0% | 0%
6 | Cl.c1ccc(-c2ccc3c(Nc4ccc5[nH]ncc5c4)ccnc3c2)nc1 [GW440137] | 16% | 0% | 3% | 0% | 0% | 0% | 29% | 0% | 0% | 8%
7 | CCS(=O)(=O)c1ccc(OC)c(Nc2nccc(-c3c(-c4cccc(NC(=O)c5c(F)cccc5F)c4)nn4ncccc34)n2)c1 [GSK326180] | 15% | 0% | 11% | 0% | 7% | 0% | 12% | 0% | 0% | 0%
8 | Nc1ncnc2c1nc(-c1ccccc1)n2-c1ccccc1 [SKF-97293] | 5% | 48% | 7% | 12% | 13% | 21% | 0% | 21% | 3% | 41%
9 | CC(C)c1nc(-c2cccc(NS(=O)(=O)c3c(F)cccc3F)c2F)c(-c2ccnc(Nc3ccc(N4CCOCC4)nc3)n2)s1 [GSK2008607] | 47% | 84% | 6% | 99.4% | 99.5% | 65% | 93.6% | 96.3% | 99.1% | 93.1%
10 | Cc1cccc(NC(=O)Nc2ccc(Oc3ncnc4ccn(C)c34)cc2)c1 | 0% | 0% | 77% | 0% | 2% | 0% | 0% | 0% | 15% | 0%
11 | COc1cc(Nc2nccc(N3CCC(NC(=O)Nc4cccc(C(C)=O)c4)C3)n2)cc(OC)c1OC (stereo not drawn) [GSK1379753] | 14% | 0% | 16% | 0% | 11% | 0% | 0% | 0% | 0% | 0%
12 | COc1ccc(-c2coc3ccc(-c4nnc(SCc5ccc(OC)c(C(F)(F)F)c5)o4)cc23)cc1 | 17% | 0% | 57% | 1% | 0% | 2% | 0% | 0% | 14% | 0%
13 | COc1cccc(NC(=O)NC2CCN(c3ccnc(Nc4cc(OC)c(OC)c(OC)c4)n3)C2)c1 (stereo not drawn) [GSK1379763] | 10% | 0% | 5% | 0% | 21% | 0% | 0% | 0% | 0% | 0%
14 | COCCOCCOc1cc2ncc3c4ccc(C#N)cc4[nH]c3c2cc1OC | 19% | 0% | 0% | 12% | 15% | 0% | 39% | 0% | 7% | 99.7%
15 | C[C@@H](Oc1cc(-n2cnc3cc(-c4ccnc(NCCS(C)(=O)=O)c4)ccc32)sc1C(N)=O)c1ccccc1Cl [GSK907232] | 5% | 0% | 20% | 13% | 16% | 0% | 0% | 0% | 0% | 0%

Reference: PMC5540273 (PLoS ONE, 2017)
